These results are taken from PubChem BioAssay (NCATS).

SMILES strings stand for the structures. Results filed as inconclusive are left out. Calls of active or inactive are those of the source. Calls follow the shape of the dose curve; as a rule, active = well fitted cell-killing curve with a large enough effect; inconclusive = small, poorly fitted or top-dose-only effect, or effect the other way; inactive = no such curve, though single readings can be large or run the other way.
Potency is read from the fitted curve at half-maximal effect.

The experiment can be described thus: Quantitative High-Throughput drug screen in 47 multiple myeloma cell lines against the NCATS MIPE library collection: KMS27_JCRB cell viability assay (AID 1918970). Also: nearly all actives have a fitted effect of over 30% in size. The settings on record: KMS27 myeloma cells, CellTiter-Glo ATP viability, 48 h; series mostly up to 45.8 µM. A digest of the protocol:
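Viability inhibition screen, 48 h compound exposure, luminescent ATP read-out.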
(In general: Cellular ATP, detected with luciferase, serves as a proxy for viable cell number.)
Regarding `COc1ccc2c(c[n+](C)c3c4cc5c(cc4ccc23)OCO5)c1OC`, the Potency is 6620 nM (active).
`C[C@@H]1CC[C@@]2(OC1)O[C@H]1C[C@H]3[C@@H]4CC=C5C[C@@H](O[C@@H]6O[C@H](CO)[C@@H](O[C@@H]7O[C@@H](C)[C@H](O)[C@@H](O)[C@@H]7O)[C@H](O)[C@@H]6O[C@@H]6O[C@@H](C)[C@H](O)[C@@H](O)[C@@H]6O)CC[C@]5(C)[C@@H]4CC[C@]3(C)[C@@H]1[C@H]2C`: the Potency is 935 nM (active).
`C1=C2CCCN[C@H]2[C@@H]2C[C@H]1[C@@H]1CCCCN1C2`: the Potency result is “inactive”.
Consider `Cc1c(C(=O)Nc2cccc(C(F)(F)F)c2)cc(-c2ccccc2)n1CCCN1CCOCC1`, for which the Potency was 18700 nM (active).
`COc1cc2cc(c1Cl)N(C)C(=O)C[C@H](OC(=O)C(C)C)[C@]1(C)O[C@H]1[C@H](C)[C@@H]1C[C@@](O)(NC(=O)O1)[C@H](OC)C=CC=C(C)C2`: the Potency entry was “inactive”.
The entry for `CCCC[N+]1(C)[C@H]2CC(OC(=O)[C@H](CO)c3ccccc3)C[C@H]1[C@H]1O[C@H]12` (some centres not stated) is “inactive”; for `O=c1[nH]c2ccc(Cl)cc2c(N[C@@H]2CN3CCC2CC3)c1-c1nc2ccccc2[nH]1` it is 187 nM (active).
`CCN1CCN(C(=O)Cc2ccc(Nc3ncc(F)c(Nc4ccc(C(=O)Nc5ccccc5Cl)cc4)n3)cc2)CC1`: the Potency is 2960 nM (active).
The entry for `COc1ccc(CC2NCCc3cc(OC)c(OC)cc32)cc1OC` (configuration not stated) is “inactive”; for `CCOP(=O)(OCC)C(C)NC(=O)N(CCCl)N=O` (configuration not stated) it is “inactive”.
On to `Cc1ccccc1-n1c(Cn2cnc3c(N)ncnc32)nc2cccc(C)c2c1=O`, for which the Potency is 296 nM (active).
For the compound `NC1=NC(=O)N2CC12` (configuration not stated), the Potency is 7430 nM (active).
`CC(C)[C@]12O[C@@H]1[C@@H]1O[C@]13[C@]1(O[C@H]1C[C@@H]1C4=C(CC[C@@]13C)C(=O)OC4)[C@H]2O`: the Potency result is “inactive”.
For the compound `CC(N[C@H]1C[C@H]1c1ccccc1)c1ccc2c(c1)OCCO2` (some centres not stated), the Potency entry is “inactive”.
As to `CCCCCC[C@H]1C(=O)O[C@H](C)[C@H](NC(=O)c2cccc(NC=O)c2O)C(=O)O[C@@H](C)[C@@H]1OC(=O)CC(C)C`, the Potency is 235 nM (active).
On to `CN(C)[C@@H]1C(=O)C(C(N)=O)=C(O)[C@@]2(O)C(=O)C3=C(O)c4c(O)cccc4[C@@](C)(O)[C@H]3[C@H](O)[C@@H]12`, for which the Potency result was “inactive”.
Turning to `CC(C)(O)C=CC(=O)[C@](C)(O)[C@H]1[C@H](O)C[C@]2(C)[C@@H]3CC=C4[C@@H](C=C(O)C(=O)C4(C)C)[C@]3(C)C(=O)C[C@@]12C`, the Potency was 20.9 nM (active).
